PubChem BioAssay
The source made the active and inactive calls. Unless noted, the rule behind the calls is not given here.

Experiments:
[1] = test system: Wnt5a (protein binding on small-molecule microarray); assay: small molecules binding Wnt5a protein – biophysical, small-molecule microarray, 635/667 nm fluorescence, primary screen (AID 1142); conditions: 635 nm fluorescence, higher = more signal;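 note: fluorescence read at 667 nm with signal to noise per printed feature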
[2] = ATP-based viability of Huh7 replicon cells – cell-based, CellTiter-Glo luminescence, basal, 48 h, cytotoxicity control for HCV replication inhibitor project, primary screen (AID 1143); conditions: higher = more signal, called active from +8 up or from −8 down;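 note: Huh7 hepatoma cells carrying a hepatitis C replication reporter with no stimulus; test concentration not given here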
[3] = Pseudomonas biofilm growth suppression – PAO1 strain, BacTiter-Glo luminescence, LB-PBS, primary screen (AID 1144); conditions: P. aeruginosa PAO1 biofilm, 12 h, higher = more signal
[4] = basal CRE-LacZ reporter activity in PC12 – cell-based, unstimulated, primary screen (AID 1145); conditions: no forskolin, luminescence, 4.5 h, higher = more signal, called active from +8 up or from −8 down
[5] = forskolin-driven CRE-LacZ activity in PC12 – cell-based, CRE-LacZ reporter, forskolin-stimulated, primary screen (AID 1146); conditions: luminescence, 4.5 h, higher = more signal, called active from +8 up or from −8 down;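 note: PC12 cells with 6xCRE LacZ reporter stimulated by forskolin 10 µM; beta-galactosidase reporter signal reflecting CREB driven transcription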
[6] = molecular target: Streptavidin (Streptomyces avidinii) (UniProt P22629); assay: compounds binding control protein streptavidin – biophysical, small-molecule microarray, 635/667 nm fluorescence, artefact control for SMM compound annotation, primary screen (AID 1147); conditions: higher = more signal;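 note: signal reflects streptavidin binding to arrayed compounds as a control protein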
Sequence of Streptavidin (Streptomyces avidinii) (P22629 whole entry, looked up): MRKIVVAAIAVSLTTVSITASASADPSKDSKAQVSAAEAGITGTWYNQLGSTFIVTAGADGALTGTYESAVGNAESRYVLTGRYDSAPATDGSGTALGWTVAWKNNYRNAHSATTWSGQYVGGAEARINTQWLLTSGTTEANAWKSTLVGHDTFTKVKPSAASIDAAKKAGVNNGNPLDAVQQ

[7] = probe aInhba binding on compound microarray – biochemical, small-molecule microarray, 635/667 nm fluorescence, primary screen (AID 1148); conditions: higher = more signal;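 note: score merges 667nm spot fluorescence with signal-to-noise for antibody binding to printed compounds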
Torsin-1A (Homo sapiens) [8] = molecular target: Torsin-1A (Homo sapiens) (UniProt O14656); assay: TOR1A wild-type binding on microarray – cell lysate, small-molecule microarray, lysate, 635/667 nm, primary screen (AID 1149); conditions: COS7 hTOR1A-WT lysate, 635 nm fluorescence, higher = more signal
Sequence of Torsin-1A (Homo sapiens) (O14656 whole entry, looked up): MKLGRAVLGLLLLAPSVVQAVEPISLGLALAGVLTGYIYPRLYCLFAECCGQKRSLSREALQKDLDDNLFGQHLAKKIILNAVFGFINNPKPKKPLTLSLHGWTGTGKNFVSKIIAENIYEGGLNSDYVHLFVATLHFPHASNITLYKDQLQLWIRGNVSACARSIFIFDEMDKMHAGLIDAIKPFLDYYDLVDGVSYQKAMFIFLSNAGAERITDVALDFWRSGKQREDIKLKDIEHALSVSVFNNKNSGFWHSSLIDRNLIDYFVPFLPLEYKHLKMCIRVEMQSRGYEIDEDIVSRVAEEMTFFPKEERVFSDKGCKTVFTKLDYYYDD

Torsin-1A (Homo sapiens) [9] = molecular target: Torsin-1A (Homo sapiens) (UniProt O14656); assay: torsin A mutant lysate binding on microarrays – cell lysate, small-molecule microarray, COS7 lysate, 635/667 nm fluorescence, primary screen (AID 1150); conditions: COS7 hTOR1A mutant lysate, 635 nm fluorescence, higher = more signal;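 note: score pools 667 nm emission and signal to noise measuring lysate protein binding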
[10] = test system: Sonic hedgehog protein (Shh); assay: Sonic hedgehog microarray binding compounds – biochemical, small-molecule microarray, 635/667 nm fluorescence, primary screen (AID 1151); conditions: 635 nm fluorescence, higher = more signal;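 note: Shh protein binding to compounds spotted on small-molecule microarray slides; score combines spot fluorescence intensity with signal-to-noise across triplicate slides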
[11] = optical density shifts of acrAB sulA E. coli – strain DRC41, OD650, 48 h, E. coli filamentation inducer project, primary screen (AID 1152); conditions: higher = more signal, called active from +8 up or from −8 down;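 note: E. coli MC1000 strain DRC41 lacking acrAB efflux pump and sulA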
[12] = probe aLefty1 binding on compound microarray – biochemical, small-molecule microarray, 635/667 nm fluorescence, primary screen (AID 1153); conditions: higher = more signal;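 note: score merges spot fluorescence with signal-to-noise ratio from the scanned slide images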
[13] = plasmodial surface anion channel blockers, osmotic lysis – cell-based, P. falciparum Indochina, OD700, 1 h, primary screen (AID 1154); conditions: P. falciparum Indochina infected RBC osmotic lysis, higher = more signal, called active from +8 up or from −8 down
[14] = plasmodial surface anion channel blockers, osmotic lysis – cell-based, P. falciparum Indochina, OD700, 2 h, primary screen (AID 1155);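 note: lysis reports solute entry through the parasite surface anion channel PSAC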; conditions: P. falciparum Indochina infected erythrocytes, higher = more signal, called active from +8 up or from −8 down
[15] = changes in parasitized red cell lysis, either direction – P. falciparum Indochina, OD700, 3 h, PSAC antagonist project, primary screen (AID 1156); conditions: P. falciparum-infected erythrocytes, osmotic lysis, higher = more signal, called active from +8 up or from −8 down
[16] = plasmodial surface anion channel blockers, osmotic lysis – cell-based, P. falciparum Indochina, OD700, 18 h, primary screen (AID 1157); conditions: P. falciparum Indochina infected erythrocytes, osmotic lysis OD700, 18 h; higher = more signal, called active from +8 up or from −8 down
[17] = S6 kinase pathway phospho-S6 level changes – cell-based, A549, cytoblot, luminescence, serum-stimulated, primary screen (AID 1158); conditions: 5 h, higher = more signal;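 note: serum-stimulated A549 lung adenocarcinoma cells; signal is phosphorylated S6 detected by cytoblot immunostaining with HRP secondary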
[18] = molecular target: NADPH oxidase 2 (Homo sapiens) (UniProt P04839); assay: compounds shifting NOX2 Amplex Red fluorescence – cell-based, HEK293-NOX2, PMA-stimulated, NOX inhibitor project, primary screen (AID 1159); conditions: 45 min, higher = more signal, called active from +8 up or from −8 down; note: test concentration not given here
Sequence of NADPH oxidase 2 (Homo sapiens) (P04839 whole entry, looked up): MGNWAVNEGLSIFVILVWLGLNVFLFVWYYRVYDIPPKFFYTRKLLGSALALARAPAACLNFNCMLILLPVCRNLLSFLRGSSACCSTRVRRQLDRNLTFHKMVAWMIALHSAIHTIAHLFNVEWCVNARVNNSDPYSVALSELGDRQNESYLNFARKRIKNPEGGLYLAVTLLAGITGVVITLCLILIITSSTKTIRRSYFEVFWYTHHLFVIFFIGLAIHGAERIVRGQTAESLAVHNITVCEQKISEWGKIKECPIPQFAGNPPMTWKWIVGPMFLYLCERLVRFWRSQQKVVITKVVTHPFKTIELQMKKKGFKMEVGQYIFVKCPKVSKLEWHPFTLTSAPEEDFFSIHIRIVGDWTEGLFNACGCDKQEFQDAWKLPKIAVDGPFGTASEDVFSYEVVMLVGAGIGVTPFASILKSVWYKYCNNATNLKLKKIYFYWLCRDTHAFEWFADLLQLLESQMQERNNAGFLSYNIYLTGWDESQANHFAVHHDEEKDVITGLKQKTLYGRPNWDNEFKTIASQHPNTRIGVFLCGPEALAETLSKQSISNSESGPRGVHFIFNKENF

[19] = molecular target: NADPH oxidase 4 (Homo sapiens) (UniProt Q9NPH5); assay: compounds shifting NOX4 Amplex Red fluorescence – cell-based, HEK293-NOX4, tetracycline-induced, NOX inhibitor project, primary screen (AID 1160); conditions: HEK293-NOX4, Amplex Red H2O2 fluorescence, 45 min; higher = more signal, called active from +8 up or from −8 down
Sequence of NADPH oxidase 4 (Homo sapiens) (Q9NPH5 whole entry, looked up): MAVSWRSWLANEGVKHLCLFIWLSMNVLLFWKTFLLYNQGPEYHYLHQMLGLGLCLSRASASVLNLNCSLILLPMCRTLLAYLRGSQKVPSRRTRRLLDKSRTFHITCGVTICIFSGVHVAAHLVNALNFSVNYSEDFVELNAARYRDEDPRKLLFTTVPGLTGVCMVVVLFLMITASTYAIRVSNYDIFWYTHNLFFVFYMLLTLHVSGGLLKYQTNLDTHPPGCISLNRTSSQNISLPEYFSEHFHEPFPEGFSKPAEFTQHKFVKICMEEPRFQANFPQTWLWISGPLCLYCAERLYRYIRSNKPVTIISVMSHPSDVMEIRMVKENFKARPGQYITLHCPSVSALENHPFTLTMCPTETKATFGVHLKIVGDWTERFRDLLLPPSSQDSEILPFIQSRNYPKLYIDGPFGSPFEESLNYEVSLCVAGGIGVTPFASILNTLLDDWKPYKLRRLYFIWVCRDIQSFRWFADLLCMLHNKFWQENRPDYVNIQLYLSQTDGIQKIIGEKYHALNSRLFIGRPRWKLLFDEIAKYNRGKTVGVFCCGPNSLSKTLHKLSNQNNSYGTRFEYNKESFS

[20] = molecular target: NADPH oxidase 5 (Homo sapiens) (UniProt Q96PH1); assay: compounds shifting NOX5 Amplex Red fluorescence – cell-based, HEK293-NOX5, NOX inhibitor project, primary screen (AID 1161); conditions: HEK293-NOX5, ionomycin, 45 min, higher = more signal
Sequence of NADPH oxidase 5 (Homo sapiens) (Q96PH1 whole entry, looked up): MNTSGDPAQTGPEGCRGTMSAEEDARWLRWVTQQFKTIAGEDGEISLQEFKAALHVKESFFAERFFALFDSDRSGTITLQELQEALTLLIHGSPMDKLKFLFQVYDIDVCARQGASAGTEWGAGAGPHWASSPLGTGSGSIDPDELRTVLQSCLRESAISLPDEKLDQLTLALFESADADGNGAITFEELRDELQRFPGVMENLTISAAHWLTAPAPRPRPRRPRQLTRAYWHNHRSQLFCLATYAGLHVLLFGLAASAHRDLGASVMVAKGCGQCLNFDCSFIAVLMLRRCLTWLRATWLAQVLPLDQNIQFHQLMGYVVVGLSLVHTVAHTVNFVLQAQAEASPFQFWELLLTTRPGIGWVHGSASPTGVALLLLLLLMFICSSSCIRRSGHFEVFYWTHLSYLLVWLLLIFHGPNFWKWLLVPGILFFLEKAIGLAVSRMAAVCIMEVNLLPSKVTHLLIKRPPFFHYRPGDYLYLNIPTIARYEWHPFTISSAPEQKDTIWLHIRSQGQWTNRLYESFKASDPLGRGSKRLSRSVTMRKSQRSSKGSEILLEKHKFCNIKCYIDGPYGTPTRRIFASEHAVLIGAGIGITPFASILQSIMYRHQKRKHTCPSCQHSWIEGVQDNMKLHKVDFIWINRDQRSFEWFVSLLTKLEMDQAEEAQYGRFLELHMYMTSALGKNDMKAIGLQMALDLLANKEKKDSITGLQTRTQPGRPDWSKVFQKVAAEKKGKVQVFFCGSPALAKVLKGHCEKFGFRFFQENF

Row | SMILES | composite z-score [1] | z-score [2] | z-score [3] | z-score [4] | z-score [5] | composite z-score [6] | composite z-score [7] | composite z-score (Torsin-1A (Homo sapiens) [8]) | composite z-score (Torsin-1A (Homo sapiens) [9]) | composite z-score [10] | z-score [11] | composite z-score [12] | z-score [13] | z-score [14] | z-score [15] | z-score [16] | z-score [17] | z-score [18] | z-score [19] | z-score [20]
1 | O=C1N(Cc2ccccc2)c2ccccc2C[C@@]12COC(c1ccc(OCCCO)cc1)=N2 | 0.82 | -3.39 (inactive) | -0.576 (inactive) | 2.41 (inactive) | -0.914 (inactive) | 0.431 | 0.397 | 0.492 | 1.03 | 0.383 | 0.0226 (inactive) | 0.391 | 25.5 (active) | 10.1 (active) | 3.4 (inactive) | 1.33 (inactive) | 0.255 | -0.231 (inactive) | -0.221 (inactive) | -1.79
2 | O=C(NC1CC1)[C@@H]1c2ccccc2C(=O)N(CC23CC4CC(CC(C4)C2)C3)[C@H]1c1ccc(CO)cc1 | 0.659 | -1.29 (inactive) | -0.88 (inactive) | 0.0026 (inactive) | -0.049 (inactive) | 0.189 | 0.0697 | 0.197 | 0.833 | 1.88 | 0.268 (inactive) | 0.284 | 1.56 (inactive) | 0.464 (inactive) | 1.48 (inactive) | 0.181 (inactive) | 0.268 | 0.507 (inactive) | 0.157 (inactive) | 0.412
3 | C=CCOC(=O)[C@@H]1[C@H]2C(=O)O[C@H](c3ccccc3)[C@H](c3ccccc3)N2[C@H](c2ccc(OCCOC(=O)[C@H]3C[C@H]4C(=O)N[C@@H](CCCCN(C)C)C(=O)N4[C@H]3c3ccc(O)cc3)cc2)[C@@]12C(=O)Nc1ccc(I)cc12 | 0.374 | -1.29 (inactive) | -0.852 (inactive) | -0.118 (inactive) | 2.13 (inactive) | 0.433 | 0.0895 | 1.18 | 0.9 | 1.98 | -1.09 (inactive) | 0.0313 | -0.202 (inactive) | 0.422 (inactive) | 3.69 (inactive) | -0.116 (inactive) | -1.34 | 1.6 (inactive) | 0.182 (inactive) | 0.946
4 | CCOC(=O)C1=CC[C@@H](c2ccc(OC)cc2)N(S(=O)(=O)c2ccc(C)cc2)[C@H]1CC | 0.174 | -5.57 (inactive) | -0.785 (inactive) | -0.882 (inactive) | -0.0915 (inactive) | 1.53 | 0.152 | 0.318 | 0.714 | 0.964 | 0.938 (inactive) | -0.0018 | 2.22 (inactive) | -0.258 (inactive) | -1.07 (inactive) | -1.62 (inactive) | 1.27 | 0.0165 (inactive) | -0.911 (inactive) | 0.209
